# Values joined by “and” are separate entries in the source; they are usually repeats but may differ in a detail not shown here. Identical values can stand only once. Among all 50,000 compounds or so, about 800 (1.6%) showed an effect of 50% or more. The full list was thinned out, with strong results kept by preference.
# Target: Bcl-2-like protein 10 (Homo sapiens) (UniProt Q9HD36)
# Experiment: TR3 peptide-Bcl-B binding displacers, biochemical primary FP assay, phenotype converters (AID 1240);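 also: 0% = Bcl-B with tracer peptide and DMSO and 100% = tracer peptide lacking Bcl-B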
# Conditions: GST-Bcl-B / FITC-TR3 peptide fluorescence polarization; stronger effect = higher value; compound at 3.75 mg/L
# Sequence of Bcl-2-like protein 10 (Homo sapiens) (Q9HD36 whole entry, looked up): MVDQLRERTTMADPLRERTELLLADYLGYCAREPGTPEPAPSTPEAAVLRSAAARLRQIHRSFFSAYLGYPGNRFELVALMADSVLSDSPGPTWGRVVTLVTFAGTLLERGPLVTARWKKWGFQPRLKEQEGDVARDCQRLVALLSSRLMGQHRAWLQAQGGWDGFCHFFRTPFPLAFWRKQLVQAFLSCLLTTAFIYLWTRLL
row,Structure (SMILES),displacement
1,CC(C)CCn1c(=O)c(C(=O)Nc2ccc(I)cc2)c(O)c2ccccc21,7.1%
2,O=[N+]([O-])c1ccc(CNCCc2cccc(F)c2)cc1,2.2%
3,CCCCn1c(=O)c(C(=O)Nc2ccc(I)cc2)c(O)c2ccccc21,7.1%
4,COc1ccc(N2C(=O)NC(=O)/C(=C/c3ccc(-c4cccc(Cl)c4)o3)C2=O)cc1,69%
5,O=C(N/N=C1/CN2CCC1CC2)c1ccc(O)cc1,17.8%
6,Cc1cc(/C=C2\C(=O)NC(=O)N(c3cccc(Br)c3)C2=O)c(C)n1C,126%
7,COc1ccccc1-n1c(/C=C/c2ccco2)nc2ccccc2c1=O,-36%
8,CN1C(=O)NC(=O)/C(=C\c2cc3c(cc2Cl)OCO3)C1=O,0.4%
9,Cc1ccccc1-n1c(=S)[nH]c2ccccc2c1=O,-11% and -8.7%
10,Cc1ccc(N2C(=O)CC(=O)NC2=S)cc1,5.6%
11,C=CCN1C(=O)NC(=O)/C(=C/c2ccc(-c3cc([N+](=O)[O-])ccc3Cl)o2)C1=O,84.3%
12,C=CCOc1ccc(/C=C2\C(=O)NC(=O)N(CC=C)C2=O)cc1OC,10.9%
13,O=[N+]([O-])c1ccc(CCNC2CCCCC2)cc1,3.9%
14,O=c1c2ccccc2nc(-c2cccs2)n1-c1ccccn1,19.3%
15,COc1ccc(N2C(=O)NC(=O)/C(=C/c3cn(CC(=O)Nc4ccccc4)c4ccccc34)C2=O)cc1,88.8%
16,CCOc1ccc(N2C(=O)/C(=C/c3cc(Cl)ccc3O)C(=O)NC2=S)cc1,0.4%
17,Cc1cc(/C=C2\C(=O)NC(=O)N(C)C2=O)c(C)n1-c1ccc2c(c1)OCO2,107%
18,CCC1CN(C)CCC1(O)c1ccccc1 (centres undefined),-6.1%
19,COc1ccc(N2C(=O)NC(=O)/C(=C/c3cc4c(cc3Cl)OCO4)C2=O)cc1,81.5%
20,CC(C)c1ccc(N2C(=O)CC(=O)NC2=O)cc1,-5.9%
21,O=C(Nc1ccc(Br)cc1C(=O)c1ccccc1)c1ccc(F)cc1,8.4%
22,O=C1NC(=O)N(Cc2ccccc2)C(=O)/C1=C\C=C\c1ccco1,11.3%
23,Cc1ccc(/C=C2/C(=O)NC(=O)N(c3ccc(Cl)cc3)C2=O)o1,36.2%
24,COc1cc(C=C2C(=O)N(C)C(=O)N(C)C2=O)ccc1OCCOc1ccccc1,54.3%
25,COc1ccc(CN2CCN(Cc3cc(Br)ccc3O)CC2)cc1,13.1%

row,Structure (SMILES),displacement
1,Cc1cc(C)cc(N2C(=O)NC(=O)/C(=C\C=C\c3ccccc3)C2=O)c1,42.9%
2,COc1ccc(CN2C(=O)NC(=O)/C(=C\c3ccoc3)C2=O)cc1,-114%
3,O=C1NC(=O)C(=Cc2ccc(-c3ccc([N+](=O)[O-])cc3Cl)o2)C(=O)N1,66.8%
4,O=C1NC(=O)N(c2ccccc2Cl)C(=O)C1=Cc1ccccc1,12.8%
5,O=c1[nH]c2ccccc2c(=O)n1-c1ccccc1,-12.7%
6,COc1cc(OC)c(OC)cc1CN1CCN(C(=O)COc2ccccc2)CC1,-13.1%
7,O=C1C(=Cc2ccc(-c3ccccc3[N+](=O)[O-])o2)C(=O)N(c2ccccc2)C(=S)N1c1ccccc1,16.4%
8,O=C1NC(=O)C(=Cc2ccccc2)C(=O)N1,-4.2%
9,O=Cc1cn(Cc2cccc3ccccc23)c2ccccc12,-2.4%
10,O/N=C1/C(=C/c2ccccc2)N2CCC1CC2,10.6%
11,CN1C(=O)NC(=O)/C(=C/c2ccc(-c3ccc([N+](=O)[O-])cc3)o2)C1=O,3.6%
12,CCc1ccc(/C=C2/C(=O)NC(=O)N(c3ccc(OC)cc3)C2=O)cc1,-18.1%
13,Cc1nc2ccc(I)cc2c(=O)n1-c1ccc([N+](=O)[O-])cc1Cl,13%
14,CCNc1cc2oc(=O)cc(C(F)(F)F)c2cc1C,105%
15,COc1ccc(Br)cc1CN1CCN(C(=O)COc2ccccc2)CC1,2.5%
16,CC1(C)C(C(=O)Nc2cccc3ccccc23)C1(C)C,3.9%
17,Cc1cc(C)cc(-n2c(C)cc(C=C3C(=O)NC(=O)NC3=O)c2C)c1,13.1%
18,O=C1NC(=O)N(c2ccc(Cl)cc2)C(=O)/C1=C\c1cc(Br)cc(Cl)c1O,4.8%
19,CCOC(=O)c1ccc2c(c1)n(Cc1ccccc1)c(C)[n+]2CC,-14.9%
20,CN=C(C)c1c(O)n(C)c(=S)n(C)c1=O,8.8%
21,COc1ccccc1OCCn1cc(C=C2C(=O)NC(=O)NC2=O)c2ccccc21,38.7%
22,CCOc1ccc(N2C(=O)NC(=O)/C(=C\c3ccc(C)o3)C2=O)cc1,11.6%
23,Cc1cc([N+](=O)[O-])c(C)cc1-c1ccc(C=C2C(=O)NC(=O)NC2=O)o1,8.4%
24,Cc1ccc(-n2c(/C=C/c3ccc(O)c(O)c3)nc3ccccc3c2=O)cc1,54.7%
